Screens (PubChem BioAssay)
Compounds with a hit are over-represented: about 4.1% of the library has one in this group of screens.
aSyn UTR inh – MLPCN primary screen, SNCA 5' untranslated region. alpha-synuclein 5'UTR reporter, inhibitor activity. inhibition, % (tested at 7.5 µM). 300,000 tested, 0.82% active; in the data active = inhibition above about 60%; inconclusive = no clear call, values can overlap the other calls;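 note: H4 neuroglioblastoma cells stably carrying SNCA 5'UTR luciferase fusion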
Jurkat NFkB inh – inhibitors of induced NF-kB luciferase reporter, primary screen, TCR NF-kB activation inhibitor project, cell-based, luminescence, uHTS. Jurkat, PMA/ionomycin-induced NF-kB luciferase reporter. inhibition, % at 4 µM. 330,000 tested, 0.53% active; in the data active = inhibition above about 50%
697 NFkB inh – inhibitors of PMA/ionomycin-induced NF-kB reporter, 697 cells, primary screen, B-cell NF-kB inhibitor project, cell-based, luminescence, uHTS; 697 B-cell NF-kB luciferase reporter, 16 h; inhibition, % at 4 µM; 330,000 tested, 0.33% active; in the data active = inhibition above about 35%
Gli-Sufu block – Gli-Sufu pathway antagonists, primary screen, luciferase luminescence, Sufu-KO-LIGHT cells, uHTS; Sufu-KO-LIGHT fibroblasts, Gli luciferase reporter luminescence; inhibition, % at 5 µM; 340,000 tested, 0.74% active;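 active = inhibition above about 55%, limit read from the data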
Mdm2-MdmX inh – inhibitors of human Mdm2-MdmX association, primary screen, cell-based, luminescence, split luciferase, SaOS-2, uHTS; SaOS-2 split-luciferase Mdm2/MdmX complementation; inhibition, % at 8 µM; 330,000 tested, 3% active; AID 485346, 2010;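 active = inhibition of at least 50% at 8 µM in the primary screen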
KLF5 inhibitor – KLF5 expression inhibitors, primary screen, DLD-1 cells, luminescence | DLD-1 KLF5 promoter-luciferase reporter | inhibition, % at 5 µM | 290,000 tested, 0.23% active;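 active = inhibition above a per-plate limit of that plate's mean compound inhibition plus 3 SD, cut at about 60% in these data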;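 note: higher means less KLF5 promoter-driven luciferase light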
Jurkat NFkB conf – PMA/ionomycin-induced NF-kB reporter inhibitors, Jurkat retest, confirmation, T-cell NF-kB inhibitor project, cell-based, luminescence, single concentration | shares compounds with Jurkat NFkB inh | Jurkat NF-kB luciferase, 16 h | inhibition, % at 4 µM | 2,700 tested, 27% active | AID 435020, 2010;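 active = inhibition reaching about 45% at 4 µM in either replicate, limit read from the data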
Mdm2 MdmX conf – Mdm2-MdmX complex disruptors, retested hits, confirmation, luminescence, single concentration | Mdm2-MdmX binding, luminescent assay | inhibition, % at 8 µM | AID 489028, 2010 | 10,000 tested, 55% active | shares compounds with Mdm2-MdmX inh; in the data active = inhibition above about 40%
Full FLuc ctr – full-length luciferase signal inhibition, confirmation, counter-screen for Mdm2/MdmX interaction inhibitor project, cell-based, single concentration, SaOS-2 | shares compounds with Mdm2-MdmX inh | SaOS-2 full-length luciferase counterscreen, luminescence | inhibition, % at 8 µM | 6,200 tested, 77% active | AID 504607, 2011;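 active = mean inhibition at 8 µM reaching about 37%, which flags the compound as non-specific, limit read from the data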;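 note: p53-null SaOS-2 cells with luciferase driven by a doxycycline-inducible promoter; compound on cells about two nights before reading with doxycycline added after day one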
Of the large screens only hits and unclear results are named; the others gave an inactive call (follow-up assays come after a bar, where shown).

O=C(NCc1cccs1)C1CCN(c2ccc(S(=O)(=O)N3CCOCC3)cc2Cl)CC1	Jurkat NFkB inh 76, Mdm2-MdmX inh 63, KLF5 inhibitor 74 | Jurkat NFkB conf 54 | Mdm2 MdmX conf 43 | Full FLuc ctr 91
COc1ccc(CCC(=O)Nc2ccc(S(=O)(=O)Nc3nccc(C)n3)cc2)cc1	none
C/C(=N/NC(=O)c1ccc(C(C)(C)C)cc1)c1ccccn1	Jurkat NFkB inh 100, Gli-Sufu block 65, Mdm2-MdmX inh 93 (no result: KLF5 inhibitor) | Jurkat NFkB conf inactive | Mdm2 MdmX conf 44 | Full FLuc ctr 55
CCc1ccc(C2=NN(S(C)(=O)=O)C(c3cccs3)C2)cc1 (stereo not given)	none | Jurkat NFkB conf inactive
C/C(=N\NC(=O)c1cc(-c2cccs2)nc2ccccc12)c1ccccn1	aSyn UTR inh 79, Jurkat NFkB inh 55, Gli-Sufu block 93, Mdm2-MdmX inh 80 | Jurkat NFkB conf inactive | Mdm2 MdmX conf 75 | Full FLuc ctr inactive
NC1=NC[C@H](c2ccccc2)N1CCc1cc(C(F)(F)F)cc(C(F)(F)F)c1	Jurkat NFkB inh 71, Mdm2-MdmX inh 80 (no result: KLF5 inhibitor) | Jurkat NFkB conf inactive | Mdm2 MdmX conf 68 | Full FLuc ctr 57
O=C1C2C3C=CC(C3)C2C(=O)N1c1ccc(-c2nc3ccccc3o2)cc1 (stereo not given)	none | Jurkat NFkB conf inactive
COc1ccc(N2CCN(Cc3nc(-c4ccccc4)no3)CC2)cc1	none
Cc1ccc(C)c2[nH]c(=O)c(CN(CC3CCCO3)C(=S)NCc3ccco3)cc12 (stereo not given)	none
Cc1ccc(S(=O)(=O)NC(Cc2ccccc2)C(=O)NN)cc1 (stereo not given)	none
COc1ccccc1NC(=O)COC(=O)C1=NN(c2ccccc2)C(=O)CC1	none (no result: aSyn UTR inh, KLF5 inhibitor)
O=C(N/N=C/c1cccc([N+](=O)[O-])c1)c1cnccn1	none
Cc1ccc(-n2nnc(-c3cc4ccccc4n3C)n2)cc1	none | Jurkat NFkB conf inactive
CC(C)(C)OC(=O)[C@H](Cc1ccccc1)NC(=O)c1[nH]cnc1C(=O)N[C@@H](Cc1ccccc1)C(=O)OCc1ccccc1	none
Cc1cc(C(=O)Nc2sc3c(c2C#N)CCC(C)C3)cs1 (stereo not given)	none | Jurkat NFkB conf inactive
C/C(=N\NC(=O)c1cccc2ccccc12)c1ccccn1	Jurkat NFkB inh 95, Gli-Sufu block 80, Mdm2-MdmX inh 96 | Jurkat NFkB conf inactive | Mdm2 MdmX conf inactive | Full FLuc ctr inactive
COc1cccc(/C=N/Nc2ncnc3scc(-c4ccccc4)c23)c1O	aSyn UTR inh inconclusive, Jurkat NFkB inh 73, Gli-Sufu block 88, Mdm2-MdmX inh 82, KLF5 inhibitor 80 | Jurkat NFkB conf 57 | Mdm2 MdmX conf 80 | Full FLuc ctr inactive
CC1C/C(=C/c2ccncc2)C(=O)/C(=C/c2ccncc2)C1 (stereo not given)	Jurkat NFkB inh 96, Mdm2-MdmX inh 99 | Jurkat NFkB conf inactive | Mdm2 MdmX conf 99 | Full FLuc ctr 51
O=C(NCc1ccccc1C(F)(F)F)c1cccc2c1C(=O)c1ccc(N3CCCCC3)cc1S2(=O)=O	none (no result: aSyn UTR inh, KLF5 inhibitor)
Cn1c(/C=C/c2ccc([N+](=O)[O-])o2)nc2ccccc2c1=O	aSyn UTR inh 98, Jurkat NFkB inh 82, Gli-Sufu block 82, Mdm2-MdmX inh 91 | Jurkat NFkB conf inactive | Mdm2 MdmX conf 70 | Full FLuc ctr 53
COc1ccc(NC(=O)C(=O)NCC2CCCN2S(=O)(=O)c2ccc(C)cc2)cc1 (stereo not given)	aSyn UTR inh 91, Jurkat NFkB inh 76, Gli-Sufu block 69, Mdm2-MdmX inh 66 (no result: KLF5 inhibitor) | Jurkat NFkB conf 64 | Mdm2 MdmX conf 79 | Full FLuc ctr 104
